From PubChem BioAssay (NCATS) come the findings set out here.

Inconclusive results are not listed. Values without a mark were called inactive. Calls of active or inactive are those of the source. Calls come from the whole dose curve; as a rule, active = well fitted curve in the direction sought with a large enough effect; inconclusive = small, poorly fitted or top-dose-only effect, or another doubt; inactive = no such curve, though single readings can be large; an effect the other way counts as inactive or inconclusive.

By viability is commonly meant a read-out of living cells in per cent, often relative to untreated cells.

For assay [1], the target named is Aldehyde dehydrogenase, mitochondrial (Homo sapiens) (UniProt P05091). In words: qHTS for Inhibitors of the Aldehyde Dehydrogenase Family (ALDH2) Primary screen (AID 2061308).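 Note: plate controls were vehicle for no effect and reference inhibitor for full effect; nearly all actives have a fitted effect of over 55% in size.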 For orientation: In qHTS, concentration-response curves come from the screen itself.
The target in assay [2] is Retinaldehyde dehydrogenase 3 (Homo sapiens) (UniProt P47895). In words: qHTS for Inhibitors of the Aldehyde Dehydrogenase Family (ALDH1A3) Primary screen (AID 2061315).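 Note: plate controls were DMSO vehicle for no effect and reference inhibitor for full effect.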
Assay [3] can be described thus: BET inhibitor-based combinations targeting novel dependencies in MECOM-rearranged (r) AML: SET-2 cell line (AID 2202231).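 For viability: plate controls were DMSO treated cells for no effect and wells without cells for full effect.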 Note: nearly all actives have a fitted effect of over 35% in size. Note: potency is the fitted concentration of half-maximal effect. The settings on record: SET-2 AML cells viability, CellTiter-Glo luminescence, 48 h; viability: stronger effect = lower value, concentration not given here. The procedure, abridged: (§1)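 Luminescent ATP readout (CellTiter-Glo) after 48 hr drug exposure gives viability. Curves span 11 concentrations and are normalized to DMSO and empty wells. Activity is reported as area under the curve and its Z-transform within each cell line.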

Assay [4] can be described thus: BET inhibitor-based combinations targeting novel dependencies in MECOM-rearranged (r) AML: OCI-AML3 cell line (AID 2202232). Note: nearly all actives have a fitted effect of over 35% in size. Note: potency is the fitted concentration of half-maximal effect. To be noted: Potency: OCI-AML3 viability. The procedure, abridged: as §1
Assay [5] in a line: BET inhibitor-based combinations targeting novel dependencies in MECOM-rearranged (r) AML: HNT-34 cell line (AID 2202234). Note: nearly all actives have a fitted effect of over 35% in size. Note: potency is the fitted concentration of half-maximal effect. In outline:
(§2)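 Luminescent ATP readout (CellTiter-Glo, 15 min at room temperature) after 48 hr drug exposure gave viability. Dose-response curves, normalized to DMSO and empty-well controls, were summarized as area under the curve and its mean-centred Z-score.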

The nature of assay [6]: BET inhibitor-based combinations targeting novel dependencies in MECOM-rearranged (r) AML: AML-191 cell line (AID 2202236; note: nearly all actives have a fitted effect of over 35% in size; note: potency is the fitted concentration of half-maximal effect). The procedure, abridged: as §1
The nature of assay [7]: BET inhibitor-based combinations targeting novel dependencies in MECOM-rearranged (r) AML: UCSD-AML1 cell line (AID 2202235). Note: nearly all actives have a fitted effect of over 40% in size. Note: potency is the fitted concentration of half-maximal effect. The procedure, abridged: as §2
A short description of assay [8]: BET inhibitor-based combinations targeting novel dependencies in MECOM-rearranged (r) AML: MV-4-11 cell line (AID 2202233). Note: potency is the fitted concentration of half-maximal effect; nearly all actives have a fitted effect of over 45% in size. The procedure, abridged: as §2
Assay [9] is described as follows: BET inhibitor-based combinations targeting novel dependencies in MECOM-rearranged (r) AML: AML-194 cell line (AID 2202237; note: nearly all actives have a fitted effect of over 40% in size; note: potency is the fitted concentration of half-maximal effect). In outline:
as §1

Assay [10] deals with Retinaldehyde dehydrogenase 3 (Homo sapiens) (UniProt P47895). The assay is described as follows: qHTS for Inhibitors of the Aldehyde Dehydrogenase Family (ALDH1A3) Confirmatory screens (AID 2061311). Note: potency is the fitted concentration of half-maximal effect; nearly all actives have a fitted effect of over 60% in size.
Assay [11] addresses Retinal dehydrogenase 2 (Homo sapiens) (UniProt O94788). In words: qHTS for Inhibitors of the Aldehyde Dehydrogenase Family (ALDH1A2) Confirmation screens (AID 2061314). Note: potency is the fitted concentration of half-maximal effect; nearly all actives have a fitted effect of over 65% in size.
Assay [12] deals with Aldehyde dehydrogenase 1A1 (Homo sapiens) (UniProt P00352). The assay is described as follows: qHTS for Inhibitors of the Aldehyde Dehydrogenase Family (ALDH1A1) Confirmatory screens (AID 2061316). Note: potency is the fitted concentration of half-maximal effect; nearly all actives have a fitted effect of over 65% in size.

`CC(=O)O[C@H]1C(=O)[C@@]2(C)C([C@H](OC(=O)c3ccccc3)[C@]3(O)C[C@H](OC(=O)[C@H](O)[C@@H](NC(=O)c4ccccc4)c4ccccc4)C(C)=C1C3(C)C)[C@]1(OC(C)=O)CO[C@@H]1C[C@@H]2O` (stereo partly drawn): the Potency entry in assay [1] and in assay [2] was “inactive” in each case. Further, the Potency was 148 nM (active) in assay [3], 0.0059 µM (active) in [4], 0.0042 µM (active) in assay [5] and 0.0209 µM (active) in assay [6].

Turning to `Cn1cc(-c2cnc3ccc4ccc(CS(=O)(=O)NCc5ccccn5)cc4c(=O)c3c2)cn1`, the Potency entry in assay [1], in assay [2], in assay [4] and in [7] was “inactive” throughout. The Potency in assay [5] and in [6] was 23.5 µM (active) throughout.

In the case of `O=C(C1CC1)N1CC[C@@H](Cn2c(-c3ccc(-c4ccc5occc5c4)cc3)nc3cnccc32)C1`, the Potency entry in [1] and in assay [2] was “inactive” in each case. Moreover, the Potency in assay [4] is 10.5 µM (active); in assay [8] it was 20.9 µM (active); in assay [5] it was 26.3 µM (active).

For `CCn1c(N)c(C(=O)NC)c(=O)c2ccc(C#CC(C)(O)COC)nc21` (stereo not drawn), the Potency entry in assay [1], in assay [2], in [7] and in [9] was “inactive” each time. Besides, the viability in assay [3] is 91.1%. Moreover, in assay [6], the Potency was 23.5 µM (active).

`O=C(CO)N1CCC(c2[nH]nc(-c3ccc(Cl)cc3)c2-c2ccncn2)CC1`: the Potency entry in assay [1], in [2], in [4], in assay [5], in assay [7] and in [6] was “inactive” throughout. In assay [3], the viability is 101%.

Turning to `Cc1ccc(NC(=O)c2ccc(CN3CC[C@H](N(C)C)C3)c(C(F)(F)F)c2)cc1Nc1nccc(-c2cncnc2)n1`, the Potency entry in assay [1] and in assay [2] was “inactive” in each case. Besides, the Potency in assay [4] was 2.04 µM (active); in assay [8] it was 8.11 µM (active); in assay [5], 0.0407 µM (active); in [9], 14.4 µM (active).

On to `Cc1cc(-c2nc3cc(F)ccc3s2)ccc1NC(=O)[C@@H](N)CCCCN`, for which the Potency entry in assay [1] and in assay [2] was “inactive” in each case. Besides, the Potency is 14.8 µM (active) in assay [4]; 13.2 µM (active) in assay [8]; 8.33 µM (active) in [5]; 14.8 µM (active) in assay [7]; 16.6 µM (active) in assay [6]; 16.6 µM (active) in assay [9].

With `C=CC(=O)N1CCC[C@@H](n2nc(-c3ccc(Oc4ccccc4)cc3)c3c(N)ncnc32)C1`, the Potency entry in assay [1], in [2] and in [4] was “inactive” in each case. For the same molecule, the Potency in assay [8] was 2.95 µM (active); in assay [5], 5.9 µM (active).

In the case of `O=C(NCc1ccc(S(=O)(=O)c2cccc(C(F)(F)F)c2)cc1)c1cnc2[nH]ncc2c1`, the Potency result in assay [1] and in [2] was “inactive” each time. In addition, the Potency in assay [4] is 0.0148 µM (active); in [8], 0.0833 µM (active); in [5] it was 0.0263 µM (active); in assay [7], 0.0209 µM (active); in assay [6] it was 0.0148 µM (active); in assay [9], 0.742 µM (active).

`O=C(Nc1cccnc1)c1cc(-c2ccnc(F)c2)ccc1OCc1ccccc1`: the Potency result in [1], in [2], in assay [7], in [6] and in assay [9] was “inactive” throughout. In assay [3], the viability is 121%. In [8], the Potency was 3.72 µM (active).

As for `CCCNC(=O)[C@H]1O[C@@H]1C(=O)N[C@H](C(=O)N1CCC[C@H]1C(=O)OC)C(C)CC` (stereo partly drawn), the Potency result in assay [1] and in [2] was “inactive” throughout. Further, the Potency in assay [3] was 26300 nM (active); in assay [4], 2.09 µM (active); in [8], 8.33 µM (active); in [9], 10.5 µM (active).

As for `Cc1[nH]c(/C=C2\C(=O)Nc3ccc(F)cc32)c(C)c1C(=O)NC[C@H](O)CN1CCOCC1`, the Potency result in [1] and in assay [2] was “inactive” in each case. Besides, the Potency in assay [4] is 5.25 µM (active); in [8] it was 0.0742 µM (active); in assay [5], 3.72 µM (active); in [7], 10.5 µM (active); in assay [6], 4.17 µM (active); in assay [9], 10.5 µM (active).

As to `C[C@@H]1CCNC(=O)c2cc3ccc(C(=O)Nc4nc5ccccc5n4CCCN(C)C)cc3n21`, the Potency result in assay [1] and in assay [2] was “inactive” in each case. Moreover, the Potency in [4] was 6.61 µM (active); in assay [8] it was 0.59 µM (active); in [5] it was 16.6 µM (active).

Take `CCn1c(=O)c(-c2ccc(-c3cncs3)cc2Cl)cc2cnc(Nc3ccc(N4CCN(C)CC4)cc3)nc21`: the Potency result in assay [1] and in assay [2] was “inactive” each time. The viability in [3] was 104%. In addition, the Potency in assay [8] is 1.86 µM (active).

Regarding `COc1ccc(Cl)c(Nc2nc3ccccc3nc2NS(=O)(=O)c2cccc(NC(=O)C(C)(C)N)c2)c1`, the Potency entry in assay [1] and in assay [2] was “inactive” each time. For the same molecule, the viability in assay [3] is 103%. Besides, the Potency in [5] is 23.5 µM (active); in [6] it was 16.6 µM (active); in [9], 20.9 µM (active).

For the molecule `C[C@@H]1CC(=O)Nc2cccc(-c3cnn(C(C)(C)C)c3)c2N1`, the Potency entry in assay [1] and in assay [2] was “inactive” throughout. For the same molecule, the Potency is 18.6 µM (active) in assay [4], 16.6 µM (active) in assay [8], 14.8 µM (active) in assay [7] and 16.6 µM (active) in [6].

With `COc1ccc2[nH]c(S(=O)Cc3ncc(C)c(OC)c3C)nc2c1` (stereo not drawn), the viability in [3] was 97.7%.

Turning to `CC(/C=C/C(=O)NO)=C\[C@@H](C)C(=O)c1ccc(N(C)C)cc1`, the Potency in [3] was 372 nM (active).

Regarding `CCC(=O)NC(c1cccs1)c1cc([N+](=O)[O-])c2cccnc2c1OC` (stereo not drawn), the results for the Potency in [10], in assay [11] and in assay [12] were 3.57 µM (active), 2.01 µM (active) and 11.3 µM (active), respectively.

With `O=C(Nc1cccc(Cc2ccccc2)n1)c1ccc(-c2cccc([N+](=O)[O-])c2)o1`, the Potency is 6.34 µM (active) in assay [10], 7.98 µM (active) in [11] and 5.65 µM (active) in [12]. Further, the Potency result in assay [2] was “inactive”.
